# Data taken from the supplement of paper PMC8728848.
# The entries come from a sample that favours the strongest signals as a whole.
# B1: rCNL (Clitocybe nebularis), B2ZRS9 (protein)
# chain: SITPGTYNITNVAYTNRLIDLTGSNPAENTLIIGHHLNKTPSGYGNQQWTLVQLPHTTIYTMQAVNPQSYVRVRDDNLVDGAALVGSQQPTPVSIESAGNSGQFRIKIPNLGLALTLPSDANSTPIVLGEVDETSTNQLWAFESVSAV
# Legend:
# Assay in all cases: glycan array binding signal (z-score within array); higher = stronger binding
# Settings in all cases: glycan notation: IUPAC condensed, linker removed
# [1] = molecular target: Gal(b1-4)GlcNAc(b1-3)Gal(b1-4)GlcNAc(b1-2)[Gal(b1-4)GlcNAc(b1-3)Gal(b1-4)GlcNAc(b1-6)]Man(a1-6)[Gal(b1-4)GlcNAc(b1-3)Gal(b1-4)GlcNAc(b1-2)Man(a1-3)]Man(b1-4)GlcNAc(b1-4)[Fuc(a1-6)]GlcNAc
# Outline: (§1)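 Glycan array data came from 3228 arrays in the Consortium for Functional Glycomics database, and only arrays with an available protein sequence were kept. Glycan names were put into IUPAC-condensed notation, and columns mapping to the same glycan were averaged. The binding signal is a within-array Z-score, averaged across arrays of one protein sequence run at different concentrations or buffers and across linkers. A negative Z-score can be read as non-binding.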
# Gal3S6S(b1-4)GlcNAc6S = molecular target: Gal3S6S(b1-4)GlcNAc6S
# Outline: as §1
# Gal6S(b1-3)GlcNAc = molecular target: Gal6S(b1-3)GlcNAc
# Outline: as §1
# [2] = molecular target: GalNAc(a1-3)GalNAc(b1-3)Gal(a1-4)Gal(b1-4)Glc
# Outline: as §1
# GalNAc(b1-3)GlcNAc = molecular target: GalNAc(b1-3)GlcNAc
# Outline: as §1
# GalNAc(b1-4)GlcNAc = molecular target: GalNAc(b1-4)GlcNAc
# Outline: as §1
# [3] = molecular target: GalNAc(b1-4)GlcNAc(b1-2)Man
# Outline: as §1
# [4] = molecular target: GalNAc(b1-4)GlcNAc(b1-3)GalNAc(b1-4)GlcNAc
# Outline: as §1
# GalNAc(b1-4)GlcNAc6S = molecular target: GalNAc(b1-4)GlcNAc6S
# Outline: as §1
# GalNAc6S(b1-4)GlcNAc = molecular target: GalNAc6S(b1-4)GlcNAc
# Outline: as §1
# [5] = molecular target: GlcNAc(b1-2)Man(a1-3)[GlcNAc(b1-4)][GlcNAc(b1-2)Man(a1-6)]Man(b1-4)GlcNAc(b1-4)[Fuc(a1-6)]GlcNAc
# Outline: as §1
# [6] = molecular target: GlcNAc(b1-3)Gal(b1-4)GlcNAc(b1-3)Gal(b1-4)GlcNAc(b1-3)Gal(b1-4)GlcNAc(b1-2)Man(a1-3)[GlcNAc(b1-3)Gal(b1-4)GlcNAc(b1-3)Gal(b1-4)GlcNAc(b1-3)Gal(b1-4)GlcNAc(b1-2)Man(a1-6)]Man(b1-4)GlcNAc(b1-4)[Fuc(a1-6)]GlcNAc
# Outline: as §1
# [7] = molecular target: GlcNAc(b1-3)Gal(b1-4)GlcNAc(b1-3)Gal(b1-4)GlcNAc(b1-3)GalNAc
# Outline: as §1
# GlcNAc(b1-3)GalNAc = molecular target: GlcNAc(b1-3)GalNAc
# Outline: as §1
# GlcNAc(b1-4)GlcNAc = molecular target: GlcNAc(b1-4)GlcNAc
# Outline: as §1
# [8] = molecular target: GlcNAc6S(b1-3)Gal(b1-4)GlcNAc
# Outline: as §1
# Kdn(a2-3)Gal(b1-4)Glc = molecular target: Kdn(a2-3)Gal(b1-4)Glc
# Outline: as §1
# Kdn(a2-6)Gal(b1-4)GlcNAc = molecular target: Kdn(a2-6)Gal(b1-4)GlcNAc
# Outline: as §1
# [9] = molecular target: Man(a1-2)Man(a1-6)[Man(a1-3)]Man(a1-6)[Man(a1-2)Man(a1-2)Man(a1-3)]Man
# Outline: as §1
# Man(a1-6)Man = molecular target: Man(a1-6)Man
# Outline: as §1
# [10] = molecular target: Neu5Ac(a2-3)Gal(b1-3)GalNAc6S
# Outline: as §1
# [11] = molecular target: Neu5Ac(a2-3)Gal(b1-4)GlcNAc(b1-2)Man(a1-3)[GlcNAc(b1-4)][Neu5Ac(a2-3)Gal(b1-4)GlcNAc(b1-2)Man(a1-6)]Man(b1-4)GlcNAc(b1-4)GlcNAc
# Outline: as §1
# [12] = molecular target: Neu5Ac(a2-6)Gal(b1-4)GlcNAc(b1-2)[Neu5Ac(a2-6)Gal(b1-4)GlcNAc(b1-6)]Man(a1-6)[Neu5Ac(a2-6)Gal(b1-4)GlcNAc(b1-2)Man(a1-3)][GlcNAc(b1-4)]Man(b1-4)GlcNAc(b1-4)GlcNAc
# Outline: as §1
# [13] = molecular target: Neu5Ac(a2-6)Gal(b1-4)GlcNAc(b1-3)Gal(b1-4)GlcNAc(b1-3)Gal(b1-4)GlcNAc(b1-2)Man(a1-3)[Neu5Ac(a2-6)Gal(b1-4)GlcNAc(b1-3)Gal(b1-4)GlcNAc(b1-3)Gal(b1-4)GlcNAc(b1-2)Man(a1-6)]GalNAc
# Outline: as §1
# [14] = molecular target: Neu5Ac(a2-6)Gal(b1-4)GlcNAc(b1-3)[Neu5Ac(a2-6)Gal(b1-4)GlcNAc(b1-6)]GalNAc
# Outline: as §1
# [15] = molecular target: Neu5Ac(b2-6)Gal(b1-4)GlcNAc
# Outline: as §1
binder,measurement,setting,value
B1,glycan array binding signal (z-score),[1],-0.147
same,glycan array binding signal (z-score),Gal3S6S(b1-4)GlcNAc6S,-0.283
same,glycan array binding signal (z-score),Gal6S(b1-3)GlcNAc,-0.224
same,glycan array binding signal (z-score),[2],-0.001
same,glycan array binding signal (z-score),GalNAc(b1-3)GlcNAc,4.24
same,glycan array binding signal (z-score),GalNAc(b1-4)GlcNAc,6.23
same,glycan array binding signal (z-score),[3],6.09
same,glycan array binding signal (z-score),[4],7.74
same,glycan array binding signal (z-score),GalNAc(b1-4)GlcNAc6S,4.96
same,glycan array binding signal (z-score),GalNAc6S(b1-4)GlcNAc,7.28
same,glycan array binding signal (z-score),[5],-0.228
same,glycan array binding signal (z-score),[6],-0.217
same,glycan array binding signal (z-score),[7],-0.218
same,glycan array binding signal (z-score),GlcNAc(b1-3)GalNAc,-0.286
same,glycan array binding signal (z-score),GlcNAc(b1-4)GlcNAc,-0.304
same,glycan array binding signal (z-score),[8],-0.273
same,glycan array binding signal (z-score),Kdn(a2-3)Gal(b1-4)Glc,-0.301
same,glycan array binding signal (z-score),Kdn(a2-6)Gal(b1-4)GlcNAc,-0.285
same,glycan array binding signal (z-score),[9],-0.296
same,glycan array binding signal (z-score),Man(a1-6)Man,-0.294
same,glycan array binding signal (z-score),[10],-0.232
same,glycan array binding signal (z-score),[11],-0.226
same,glycan array binding signal (z-score),[12],-0.222
same,glycan array binding signal (z-score),[13],-0.13
same,glycan array binding signal (z-score),[14],-0.221
same,glycan array binding signal (z-score),[15],-0.31
